The panel holds about 79,000 compounds, 15% with a hit somewhere; the sample as a whole holds those more often. A number with no mark means an inactive call. Activity calls are given as the source filed them. Rule as the data show it: active = growth inhibition above about 70%; inactive = the rest.
Columns and labels:
[1] = NCI Yeast Anticancer Drug Screen. Data for the rad52 strain (AID 147);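 also: 0% = growth of vehicle-treated control cultures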; details: S. cerevisiae rad52 mutant growth inhibition, active compounds read high
Method in brief: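 The repair-mutant yeast strain was incubated with compounds, then growth was read and inhibition derived relative to vehicle.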

[2] = NCI Yeast Anticancer Drug Screen. Data for the wt1 strain (AID 149);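 also: 0% = growth of vehicle-treated wt1 cultures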; details: S. cerevisiae wt1 strain (SPY 50644) growth inhibition, active compounds read high
Method in brief: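 Compounds are added to wt1 yeast cultures. Growth is then measured. Inhibition is expressed relative to vehicle-treated controls.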

[3] = NCI Yeast Anticancer Drug Screen. Data for the rad50EPP+ strain (AID 151);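 also: 0% = growth of vehicle-treated control cultures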; details: S. cerevisiae rad50 mutant strain, active compounds read high
Method in brief: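 Vehicle-normalised growth inhibition; rad50EPP+ yeast strain, altered in DNA damage repair, compound-treated.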

[4] = NCI Yeast Anticancer Drug Screen. Data for the mgt1 strain (AID 153); details: S. cerevisiae mgt1 mutant growth inhibition, active compounds read high
Method in brief: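 Vehicle-normalized growth inhibition is determined in mgt1 yeast, a strain selected for a defined alteration in DNA repair or cell cycle control.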

[5] = NCI Yeast Anticancer Drug Screen. Data for the rad50 strain (AID 155);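 also: 0% = growth of vehicle-only cultures of the same strain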; details: S. cerevisiae rad50 strain growth inhibition, active compounds read high
Method in brief: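 Inhibition values express reduced yeast growth in compound-treated cultures relative to vehicle-treated controls.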

[6] = NCI Yeast Anticancer Drug Screen. Data for the mec2-1 strain (AID 157); details: S. cerevisiae mec2-1 strain, active compounds read high
Method in brief: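 Mutant yeast (mec2-1) grown with compound; growth inhibition relative to vehicle control reported.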

[7] = NCI Yeast Anticancer Drug Screen. Data for the rad14 strain (AID 159);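 also: 0% = growth of vehicle-treated control cultures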; details: S. cerevisiae rad14 strain growth inhibition, active compounds read high
Method in brief: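 A mutant yeast strain defective in DNA damage repair is treated with compound; inhibition of its growth is scored against untreated, vehicle-exposed cultures.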

[8] = NCI Yeast Anticancer Drug Screen. Data for the sgs1 mgt1 strain (AID 161);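 also: 0% = growth of cultures given vehicle only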; details: S. cerevisiae sgs1 mgt1 strain, active compounds read high
Method in brief: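 Compounds are added to genetically altered yeast, and growth is compared with cultures given vehicle alone to give percent inhibition.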

[9] = NCI Yeast Anticancer Drug Screen. Data for the CLN2oe strain (AID 163);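 also: 0% = growth of vehicle-only control cultures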; details: S. cerevisiae CLN2oe strain, active compounds read high
Method in brief: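 Compounds are applied to yeast harbouring a defined cell-cycle control change; reduced growth compared with vehicle-treated controls gives the value.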

[10] = NCI Yeast Anticancer Drug Screen. Data for the cln2 rad14 strain (AID 165);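 also: 0% = growth equal to vehicle treated cultures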; details: S. cerevisiae cln2 rad14 strain, active compounds read high
Method in brief: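 Readout is yeast growth inhibition versus vehicle-treated controls, using a strain with cln2 and rad14 alterations exposed to compound.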

[11] = NCI Yeast Anticancer Drug Screen. Data for the bub3 strain (AID 167); details: S. cerevisiae bub3 mutant strain, active compounds read high
Method in brief: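 Steps: expose the mutant yeast strain to compound; grow alongside vehicle-treated cultures; measure growth; express inhibition against the vehicle cultures.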

[12] = NCI Yeast Anticancer Drug Screen. Data for the wt2 strain (AID 169);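 also: 0% = growth of vehicle-treated yeast cultures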; details: S. cerevisiae wt2 strain growth inhibition, active compounds read high
Method in brief: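 Against vehicle-treated controls, the growth of yeast exposed to each compound was compared, and the inhibition was recorded.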

[13] = NCI Yeast Anticancer Drug Screen. Data for the mlh1 strain (AID 171);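 also: 0% = growth of vehicle-treated control cultures of the same strain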; details: S. cerevisiae mlh1 strain growth inhibition, active compounds read high
Method in brief: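 Measured: yeast growth. Reference: vehicle-treated controls. Organism: strain with a defined alteration affecting DNA damage repair or cell cycle control, treated with compound.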

[14] = NCI Yeast Anticancer Drug Screen. Data for the sgs1 strain (AID 173);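 also: 0% = growth of vehicle-only control cultures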; details: S. cerevisiae sgs1 mutant, active compounds read high
Method in brief: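 Each compound was added to cultures of the altered yeast strain. Growth was recorded, and inhibition was derived by comparison with vehicle controls.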

[15] = NCI Yeast Anticancer Drug Screen. Data for the mlh1 rad18 strain (AID 175); details: S. cerevisiae mlh1 rad18 strain growth inhibition, active compounds read high
Method in brief: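 Genetically defined yeast (DNA repair-deficient) exposed to compounds; growth inhibition determined relative to vehicle.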

[16] = NCI Yeast Anticancer Drug Screen. Data for the rad18 strain (AID 177); details: S. cerevisiae rad18 mutant growth inhibition, active compounds read high
Method in brief: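 Vehicle-treated cultures served as the baseline for scoring compound-induced growth inhibition in DNA-repair-mutant yeast.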

[17] = at 5.0 µM (retest, dose inferred, filed as 0.5)
[18] = at 50.0 µM (retest, dose inferred, filed as 5.0)

Question: Which growth inhibition ([1]; at 1.2 µM) does the source give for `CCCCCCCN1C(=O)c2ccccc2C1=O` here?
Answer: The growth inhibition was -1%.

Question: And the growth inhibition ([1]; at 3.7 µM)?
Answer: Its growth inhibition is -1%.

Question: And the growth inhibition ([1]; at 11.0 µM)?
Answer: Its growth inhibition is -3%.

Question: What about the growth inhibition ([1]; at 33.0 µM) of the same molecule?
Answer: The growth inhibition was 11%.

Question: And the growth inhibition ([1]; at 100.0 µM)?
Answer: The growth inhibition was 28%.

Question: What about the growth inhibition ([2]; at 1.2 µM) of the same molecule?
Answer: Its growth inhibition is 0%.

Question: And the growth inhibition ([2]; at 3.7 µM)?
Answer: Its growth inhibition is -1%.

Question: What about the growth inhibition ([2]; at 11.0 µM) of the same molecule?
Answer: Its growth inhibition is -1%.

Question: What about the growth inhibition ([2]; at 33.0 µM) of the same molecule?
Answer: Its growth inhibition is -1%.

Question: What about the growth inhibition ([2]; at 100.0 µM) of the same molecule?
Answer: Its growth inhibition is 0%.

Question: What about the growth inhibition ([3]; at 1.2 µM) of the same molecule?
Answer: Its growth inhibition is 0%.

Question: And the growth inhibition ([3]; at 3.7 µM)?
Answer: The growth inhibition was -1%.

Question: What about the growth inhibition ([3]; at 11.0 µM) of the same molecule?
Answer: The growth inhibition was 8%.

Question: And the growth inhibition ([3]; at 33.0 µM)?
Answer: The growth inhibition was 25%.

Question: And the growth inhibition ([3]; at 100.0 µM)?
Answer: The growth inhibition was 35%.

Question: What about the growth inhibition ([4]; at 1.2 µM) of the same molecule?
Answer: The growth inhibition was -7%.

Question: What about the growth inhibition ([4]; at 3.7 µM) of the same molecule?
Answer: The growth inhibition was -6%.

Question: What about the growth inhibition ([4]; at 11.0 µM) of the same molecule?
Answer: The growth inhibition was -5%.

Question: And the growth inhibition ([4]; at 33.0 µM)?
Answer: Its growth inhibition is 9%.

Question: What about the growth inhibition ([4]; at 100.0 µM) of the same molecule?
Answer: Its growth inhibition is 31%.

Question: And the growth inhibition ([5]; at 1.2 µM)?
Answer: Its growth inhibition is -2%.

Question: What about the growth inhibition ([5]; at 3.7 µM) of the same molecule?
Answer: Its growth inhibition is 5%.

Question: What about the growth inhibition [5, 17] of the same molecule?
Answer: Its growth inhibition is -17%.

Question: And the growth inhibition ([5]; at 11.0 µM)?
Answer: The growth inhibition was 7%.

Question: And the growth inhibition ([5]; at 33.0 µM)?
Answer: Its growth inhibition is 26%.

Question: And the growth inhibition [5, 18]?
Answer: Its growth inhibition is 3%.

Question: And the growth inhibition ([5]; at 50.0 µM)?
Answer: Its growth inhibition is 83.9% (active).

Question: And the growth inhibition ([5]; at 100.0 µM)?
Answer: Its growth inhibition is 22%.

Question: What about the growth inhibition ([6]; at 1.2 µM) of the same molecule?
Answer: The growth inhibition was -5%.

Question: And the growth inhibition ([6]; at 3.7 µM)?
Answer: Its growth inhibition is -8%.

Question: What about the growth inhibition [6, 17] of the same molecule?
Answer: Its growth inhibition is -10%.

Question: And the growth inhibition ([6]; at 11.0 µM)?
Answer: Its growth inhibition is -27%.

Question: And the growth inhibition ([6]; at 33.0 µM)?
Answer: The growth inhibition was -6%.

Question: And the growth inhibition [6, 18]?
Answer: Its growth inhibition is 11%.

Question: What about the growth inhibition ([6]; at 50.0 µM) of the same molecule?
Answer: Its growth inhibition is 53.2%.

Question: And the growth inhibition ([6]; at 100.0 µM)?
Answer: Its growth inhibition is -11%.

Question: What about the growth inhibition ([7]; at 1.2 µM) of the same molecule?
Answer: Its growth inhibition is -1%.

Question: And the growth inhibition ([7]; at 3.7 µM)?
Answer: The growth inhibition was -10%.

Question: What about the growth inhibition ([7]; at 11.0 µM) of the same molecule?
Answer: Its growth inhibition is 4%.

Question: And the growth inhibition ([7]; at 33.0 µM)?
Answer: Its growth inhibition is 13%.

Question: What about the growth inhibition ([7]; at 100.0 µM) of the same molecule?
Answer: Its growth inhibition is 2%.

Question: What about the growth inhibition [8, 17] of the same molecule?
Answer: Its growth inhibition is -14%.

Question: What about the growth inhibition [8, 18] of the same molecule?
Answer: Its growth inhibition is 19%.

Question: And the growth inhibition ([8]; at 50.0 µM)?
Answer: Its growth inhibition is 67.8%.

Question: What about the growth inhibition ([9]; at 1.2 µM) of the same molecule?
Answer: The growth inhibition was -1%.

Question: And the growth inhibition ([9]; at 3.7 µM)?
Answer: The growth inhibition was -2%.

Question: What about the growth inhibition ([9]; at 11.0 µM) of the same molecule?
Answer: Its growth inhibition is -4%.

Question: What about the growth inhibition ([9]; at 33.0 µM) of the same molecule?
Answer: Its growth inhibition is -6%.

Question: And the growth inhibition ([9]; at 100.0 µM)?
Answer: Its growth inhibition is -11%.

Question: What about the growth inhibition [10, 17] of the same molecule?
Answer: The growth inhibition was -7%.

Question: What about the growth inhibition [10, 18] of the same molecule?
Answer: Its growth inhibition is -8%.

Question: What about the growth inhibition ([10]; at 50.0 µM) of the same molecule?
Answer: The growth inhibition was 30.6%.

Question: What about the growth inhibition ([11]; at 1.2 µM) of the same molecule?
Answer: Its growth inhibition is 3%.

Question: And the growth inhibition ([11]; at 3.7 µM)?
Answer: The growth inhibition was -4%.

Question: And the growth inhibition [11, 17]?
Answer: Its growth inhibition is -17%.

Question: What about the growth inhibition ([11]; at 11.0 µM) of the same molecule?
Answer: Its growth inhibition is 28%.

Question: What about the growth inhibition ([11]; at 33.0 µM) of the same molecule?
Answer: Its growth inhibition is 36%.

Question: And the growth inhibition [11, 18]?
Answer: Its growth inhibition is 34%.

Question: And the growth inhibition ([11]; at 50.0 µM)?
Answer: The growth inhibition was 73.8% (active).

Question: What about the growth inhibition ([11]; at 100.0 µM) of the same molecule?
Answer: Its growth inhibition is 37%.

Question: And the growth inhibition ([12]; at 1.2 µM)?
Answer: Its growth inhibition is -2%.

Question: What about the growth inhibition ([12]; at 3.7 µM) of the same molecule?
Answer: Its growth inhibition is -1%.

Question: What about the growth inhibition ([12]; at 11.0 µM) of the same molecule?
Answer: Its growth inhibition is 0%.

Question: And the growth inhibition ([12]; at 33.0 µM)?
Answer: Its growth inhibition is 11%.

Question: And the growth inhibition ([12]; at 100.0 µM)?
Answer: Its growth inhibition is 45%.

Question: And the growth inhibition ([13]; at 1.2 µM)?
Answer: The growth inhibition was -12%.

Question: And the growth inhibition ([13]; at 3.7 µM)?
Answer: Its growth inhibition is -6%.

Question: And the growth inhibition ([13]; at 11.0 µM)?
Answer: Its growth inhibition is -19%.

Question: And the growth inhibition ([13]; at 33.0 µM)?
Answer: The growth inhibition was -19%.

Question: And the growth inhibition ([13]; at 100.0 µM)?
Answer: Its growth inhibition is 1%.

Question: What about the growth inhibition ([14]; at 1.2 µM) of the same molecule?
Answer: Its growth inhibition is 0%.

Question: What about the growth inhibition ([14]; at 3.7 µM) of the same molecule?
Answer: The growth inhibition was -1%.

Question: And the growth inhibition ([14]; at 11.0 µM)?
Answer: Its growth inhibition is 2%.

Question: And the growth inhibition ([14]; at 33.0 µM)?
Answer: Its growth inhibition is 14%.

Question: What about the growth inhibition ([14]; at 100.0 µM) of the same molecule?
Answer: The growth inhibition was 44%.

Question: What about the growth inhibition [15, 17] of the same molecule?
Answer: Its growth inhibition is -31%.

Question: What about the growth inhibition [15, 18] of the same molecule?
Answer: Its growth inhibition is 56%.

Question: And the growth inhibition ([15]; at 50.0 µM)?
Answer: The growth inhibition was 86.6% (active).

Question: What about the growth inhibition ([16]; at 1.2 µM) of the same molecule?
Answer: The growth inhibition was -1%.

Question: And the growth inhibition ([16]; at 3.7 µM)?
Answer: The growth inhibition was -5%.

Question: And the growth inhibition ([16]; at 11.0 µM)?
Answer: The growth inhibition was -1%.

Question: And the growth inhibition ([16]; at 33.0 µM)?
Answer: Its growth inhibition is 13%.

Question: What about the growth inhibition ([16]; at 100.0 µM) of the same molecule?
Answer: Its growth inhibition is 28%.
